Reference: ChEMBL document CHEMBL2218924, “A broad activity screen in support of a chemogenomic map for kinase signalling research and drug discovery” (Biochem J, 2013)

What was measured:
[1] = target: T1, Dual specificity mitogen-activated protein kinase kinase 6 (Homo sapiens) (UniProt P52564); details: at 1 µM
T1 sequence (whole entry): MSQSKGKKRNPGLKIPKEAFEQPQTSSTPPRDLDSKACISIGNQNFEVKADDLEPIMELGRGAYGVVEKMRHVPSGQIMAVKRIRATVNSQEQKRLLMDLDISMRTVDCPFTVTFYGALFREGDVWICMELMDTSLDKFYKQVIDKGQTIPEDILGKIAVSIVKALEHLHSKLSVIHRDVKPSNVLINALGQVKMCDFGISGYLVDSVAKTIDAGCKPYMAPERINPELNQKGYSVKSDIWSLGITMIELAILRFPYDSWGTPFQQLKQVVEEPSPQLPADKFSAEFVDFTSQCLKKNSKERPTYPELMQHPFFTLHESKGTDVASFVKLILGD

[2] = target: T1, Dual specificity mitogen-activated protein kinase kinase 6 (Homo sapiens); details: at 10 µM
[3] = target: T2, Dual specificity mitogen-activated protein kinase kinase 7 (Homo sapiens) (UniProt O14733); details: at 1 µM
T2 sequence (whole entry): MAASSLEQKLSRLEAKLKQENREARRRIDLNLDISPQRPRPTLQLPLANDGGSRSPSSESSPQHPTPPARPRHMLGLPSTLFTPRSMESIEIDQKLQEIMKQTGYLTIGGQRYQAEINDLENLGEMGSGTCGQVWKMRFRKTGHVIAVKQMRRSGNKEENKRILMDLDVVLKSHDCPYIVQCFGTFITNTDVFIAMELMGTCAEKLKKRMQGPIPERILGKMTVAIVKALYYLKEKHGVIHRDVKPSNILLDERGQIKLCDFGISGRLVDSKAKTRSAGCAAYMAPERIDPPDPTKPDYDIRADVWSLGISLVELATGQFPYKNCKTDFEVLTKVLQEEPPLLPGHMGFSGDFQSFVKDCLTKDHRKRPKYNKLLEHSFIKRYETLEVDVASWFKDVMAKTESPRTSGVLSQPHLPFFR

[4] = target: T2, Dual specificity mitogen-activated protein kinase kinase 7 (Homo sapiens); details: at 10 µM
[5] = target: Myosin light chain kinase, smooth muscle (Homo sapiens) (UniProt Q15746); details: at 1 µM
Chain of Myosin light chain kinase, smooth muscle (Homo sapiens) (Q15746 whole entry): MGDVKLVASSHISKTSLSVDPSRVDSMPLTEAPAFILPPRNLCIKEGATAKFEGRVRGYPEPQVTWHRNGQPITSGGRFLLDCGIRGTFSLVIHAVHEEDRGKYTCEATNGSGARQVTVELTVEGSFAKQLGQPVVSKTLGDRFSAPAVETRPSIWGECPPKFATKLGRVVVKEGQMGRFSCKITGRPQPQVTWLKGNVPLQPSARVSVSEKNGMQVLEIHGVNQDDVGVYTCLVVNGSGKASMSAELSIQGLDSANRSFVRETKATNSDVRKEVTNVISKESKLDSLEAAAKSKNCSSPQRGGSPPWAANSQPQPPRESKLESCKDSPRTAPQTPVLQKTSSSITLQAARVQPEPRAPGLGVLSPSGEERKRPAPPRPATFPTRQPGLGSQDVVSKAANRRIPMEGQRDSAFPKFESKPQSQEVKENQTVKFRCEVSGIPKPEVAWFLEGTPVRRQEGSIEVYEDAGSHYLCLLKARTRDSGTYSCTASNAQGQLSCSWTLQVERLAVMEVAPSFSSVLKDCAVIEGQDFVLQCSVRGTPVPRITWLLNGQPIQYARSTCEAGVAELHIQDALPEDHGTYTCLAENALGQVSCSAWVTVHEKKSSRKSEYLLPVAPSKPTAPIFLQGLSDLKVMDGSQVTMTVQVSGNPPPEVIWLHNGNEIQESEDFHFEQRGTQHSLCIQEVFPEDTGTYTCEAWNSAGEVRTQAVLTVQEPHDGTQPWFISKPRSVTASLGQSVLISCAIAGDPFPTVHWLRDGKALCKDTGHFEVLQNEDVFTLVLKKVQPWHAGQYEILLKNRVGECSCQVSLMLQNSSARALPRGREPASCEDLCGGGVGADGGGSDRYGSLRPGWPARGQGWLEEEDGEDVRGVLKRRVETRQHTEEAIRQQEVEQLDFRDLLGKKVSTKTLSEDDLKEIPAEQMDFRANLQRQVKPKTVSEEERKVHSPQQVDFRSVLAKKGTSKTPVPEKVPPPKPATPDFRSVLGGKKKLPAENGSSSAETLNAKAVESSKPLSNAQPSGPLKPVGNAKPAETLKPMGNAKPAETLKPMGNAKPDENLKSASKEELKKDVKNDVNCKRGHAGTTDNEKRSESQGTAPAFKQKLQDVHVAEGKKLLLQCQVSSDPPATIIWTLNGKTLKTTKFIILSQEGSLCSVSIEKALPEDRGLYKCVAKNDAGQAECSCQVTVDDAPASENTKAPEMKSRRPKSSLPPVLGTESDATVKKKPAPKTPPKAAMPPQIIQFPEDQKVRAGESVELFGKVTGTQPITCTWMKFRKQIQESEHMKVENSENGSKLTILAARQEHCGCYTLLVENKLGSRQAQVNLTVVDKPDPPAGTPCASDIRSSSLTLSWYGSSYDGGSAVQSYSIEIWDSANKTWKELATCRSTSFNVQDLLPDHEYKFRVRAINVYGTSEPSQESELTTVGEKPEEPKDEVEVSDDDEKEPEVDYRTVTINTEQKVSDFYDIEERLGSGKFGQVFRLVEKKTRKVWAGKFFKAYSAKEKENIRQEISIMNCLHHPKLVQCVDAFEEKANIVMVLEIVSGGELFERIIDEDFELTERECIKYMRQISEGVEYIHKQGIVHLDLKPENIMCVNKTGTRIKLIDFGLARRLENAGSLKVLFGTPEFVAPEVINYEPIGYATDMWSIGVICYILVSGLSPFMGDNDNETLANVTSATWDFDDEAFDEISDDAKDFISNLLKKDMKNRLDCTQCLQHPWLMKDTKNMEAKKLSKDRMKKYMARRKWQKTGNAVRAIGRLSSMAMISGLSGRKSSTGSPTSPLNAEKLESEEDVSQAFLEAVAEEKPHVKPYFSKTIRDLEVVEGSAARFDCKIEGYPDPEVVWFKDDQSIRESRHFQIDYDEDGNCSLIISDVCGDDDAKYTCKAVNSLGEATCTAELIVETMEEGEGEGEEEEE

[6] = target: Myosin light chain kinase, smooth muscle (Homo sapiens) (UniProt Q15746); details: at 10 µM
[7] = target: Mitogen-activated protein kinase kinase kinase 9 (Homo sapiens) (UniProt P80192); details: at 1 µM
Chain of Mitogen-activated protein kinase kinase kinase 9 (Homo sapiens) (P80192 whole entry, looked up): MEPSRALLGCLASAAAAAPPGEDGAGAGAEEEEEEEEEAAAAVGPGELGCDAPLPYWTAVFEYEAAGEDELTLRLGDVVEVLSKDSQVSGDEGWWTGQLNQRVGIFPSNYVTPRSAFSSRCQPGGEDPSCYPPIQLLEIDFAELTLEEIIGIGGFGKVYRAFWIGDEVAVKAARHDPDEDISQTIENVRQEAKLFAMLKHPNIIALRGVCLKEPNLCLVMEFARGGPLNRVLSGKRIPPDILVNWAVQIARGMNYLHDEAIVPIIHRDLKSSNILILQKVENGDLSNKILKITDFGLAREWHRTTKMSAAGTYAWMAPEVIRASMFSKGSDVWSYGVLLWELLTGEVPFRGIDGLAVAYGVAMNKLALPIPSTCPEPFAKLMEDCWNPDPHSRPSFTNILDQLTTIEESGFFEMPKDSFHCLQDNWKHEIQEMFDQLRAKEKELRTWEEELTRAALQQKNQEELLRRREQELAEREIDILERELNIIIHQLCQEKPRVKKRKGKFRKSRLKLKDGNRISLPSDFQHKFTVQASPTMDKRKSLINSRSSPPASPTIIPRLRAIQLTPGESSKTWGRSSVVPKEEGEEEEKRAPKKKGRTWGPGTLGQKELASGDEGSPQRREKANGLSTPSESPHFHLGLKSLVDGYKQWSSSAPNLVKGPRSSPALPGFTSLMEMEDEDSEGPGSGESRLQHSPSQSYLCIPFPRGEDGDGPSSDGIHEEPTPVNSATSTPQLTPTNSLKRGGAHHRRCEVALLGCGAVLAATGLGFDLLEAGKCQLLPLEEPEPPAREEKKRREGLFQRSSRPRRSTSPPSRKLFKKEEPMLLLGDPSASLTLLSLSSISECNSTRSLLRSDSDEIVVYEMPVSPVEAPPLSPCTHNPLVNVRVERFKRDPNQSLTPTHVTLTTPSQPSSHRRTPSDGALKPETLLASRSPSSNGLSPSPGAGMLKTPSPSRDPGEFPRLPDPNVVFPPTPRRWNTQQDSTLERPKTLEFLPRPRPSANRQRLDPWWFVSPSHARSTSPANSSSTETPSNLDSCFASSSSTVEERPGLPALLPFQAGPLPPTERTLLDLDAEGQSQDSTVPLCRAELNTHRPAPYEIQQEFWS

[8] = target: Mitogen-activated protein kinase kinase kinase 9 (Homo sapiens) (UniProt P80192); details: at 10 µM
[9] = target: Serine/threonine-protein kinase MRCK alpha (Homo sapiens) (UniProt Q5VT25); details: at 1 µM
Chain of Serine/threonine-protein kinase MRCK alpha (Homo sapiens) (Q5VT25 whole entry): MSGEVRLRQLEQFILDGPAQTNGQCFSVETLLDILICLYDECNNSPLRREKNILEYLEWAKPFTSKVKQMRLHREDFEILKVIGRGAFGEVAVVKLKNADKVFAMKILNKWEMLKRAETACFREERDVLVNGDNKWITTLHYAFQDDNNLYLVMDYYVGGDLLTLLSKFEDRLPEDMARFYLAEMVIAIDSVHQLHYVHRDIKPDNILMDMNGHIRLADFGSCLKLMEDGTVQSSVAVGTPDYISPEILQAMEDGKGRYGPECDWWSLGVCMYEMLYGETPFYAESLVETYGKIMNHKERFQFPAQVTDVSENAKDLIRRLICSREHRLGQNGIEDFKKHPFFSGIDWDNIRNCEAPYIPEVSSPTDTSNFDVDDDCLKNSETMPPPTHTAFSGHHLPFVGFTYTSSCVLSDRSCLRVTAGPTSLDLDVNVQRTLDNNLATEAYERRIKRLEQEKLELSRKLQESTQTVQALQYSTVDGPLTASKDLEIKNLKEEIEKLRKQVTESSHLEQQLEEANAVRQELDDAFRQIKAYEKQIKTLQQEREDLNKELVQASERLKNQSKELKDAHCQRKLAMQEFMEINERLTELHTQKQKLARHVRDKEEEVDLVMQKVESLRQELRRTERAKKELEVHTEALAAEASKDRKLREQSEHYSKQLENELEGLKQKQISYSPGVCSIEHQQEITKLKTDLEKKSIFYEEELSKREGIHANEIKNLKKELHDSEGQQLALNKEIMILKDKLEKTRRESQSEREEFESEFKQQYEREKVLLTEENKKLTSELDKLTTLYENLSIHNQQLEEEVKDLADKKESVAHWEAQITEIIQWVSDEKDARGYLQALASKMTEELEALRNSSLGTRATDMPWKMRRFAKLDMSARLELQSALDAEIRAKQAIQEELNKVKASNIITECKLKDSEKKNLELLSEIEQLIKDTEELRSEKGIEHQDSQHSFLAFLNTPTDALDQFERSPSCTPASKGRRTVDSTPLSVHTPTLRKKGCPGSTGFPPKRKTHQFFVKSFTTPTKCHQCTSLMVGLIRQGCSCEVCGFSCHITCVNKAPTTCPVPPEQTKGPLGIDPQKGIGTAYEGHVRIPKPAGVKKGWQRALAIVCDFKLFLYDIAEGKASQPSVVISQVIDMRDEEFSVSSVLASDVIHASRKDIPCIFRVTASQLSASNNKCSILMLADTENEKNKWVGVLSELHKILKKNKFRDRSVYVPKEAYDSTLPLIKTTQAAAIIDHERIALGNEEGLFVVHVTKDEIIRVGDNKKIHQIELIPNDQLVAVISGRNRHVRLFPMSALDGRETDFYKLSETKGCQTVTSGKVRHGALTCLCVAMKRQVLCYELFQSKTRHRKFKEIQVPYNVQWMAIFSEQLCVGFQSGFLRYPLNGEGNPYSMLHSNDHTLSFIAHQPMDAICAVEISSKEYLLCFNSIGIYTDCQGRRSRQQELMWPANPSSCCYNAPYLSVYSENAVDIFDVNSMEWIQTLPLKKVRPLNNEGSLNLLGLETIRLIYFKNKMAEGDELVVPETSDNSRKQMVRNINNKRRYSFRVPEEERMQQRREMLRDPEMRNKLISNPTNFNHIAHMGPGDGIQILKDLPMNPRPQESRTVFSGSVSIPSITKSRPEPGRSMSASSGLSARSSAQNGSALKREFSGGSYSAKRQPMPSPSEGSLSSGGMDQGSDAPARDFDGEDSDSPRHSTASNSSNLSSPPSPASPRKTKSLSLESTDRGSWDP

[10] = target: Serine/threonine-protein kinase MRCK alpha (Homo sapiens) (UniProt Q5VT25); details: at 10 µM

Row | SMILES | residual activity [1] | residual activity [2] | residual activity [3] | residual activity [4] | residual activity [5] | residual activity [6] | residual activity [7] | residual activity [8] | residual activity [9] | residual activity [10]
1 | Cc1cccc(-c2[nH]c(C(C)(C)C)nc2-c2ccc3c(c2)OCO3)n1 | 70% | 39% | 107% | 83% | 84% | 90% | 99% |  |  | 
2 | O=Nc1c(-c2c(O)[nH]c3ccccc23)[nH]c2ccccc12 | 63% | 40% | 52% | 7% | 46% | 13% | 6% | 1% | 142% | 135%
3 | CCOc1cc2ncnc(Nc3cccc(Br)c3)c2cc1OCC | 81% | 44% | 91% | 72% | 69% | 41% | 72% | 26% | 88% | 99%
4 | COc1cccc(-c2cc(=O)c3ccccc3o2)c1N | 138% | 77% | 106% | 84% | 107% | 77% | 111% | 96% | 118% | 96%
5 | O=C1Nc2cc(Br)ccc2/C1=C1/Nc2ccccc2/C1=N\O | 87% | 65% | 80% | 93% | 25% | 32% | 21% | 10% | 141% | 103%
6 | CC(=O)c1ccc(N2CCOCC2)cc1O | 75% | 91% | 104% | 96% | 83% | 85% | 89% | 97% | 105% | 92%
7 | COc1ccc(CNc2nc(N(CCO)CCO)nc3c2ncn3C(C)C)cc1 | 102% | 100% | 86% | 95% | 108% | 68% | 82% | 41% | 108% | 89%
8 | O=c1c2ccccc2[nH]c(=S)n1CCN1CCC(=C(c2ccc(F)cc2)c2ccc(F)cc2)CC1 | 107% | 93% | 82% | 90% | 73% | 86% | 92% | 101% | 107% | 103%
9 | Oc1c2ccccc2c2c3c(cccc13)N=N2 | 82% | 13% | 58% | 6% | 29% | 3% | 13% | 4% | 115% | 116%
10 | O=C1NC(=O)/C(=C\c2ccc3nccnc3c2)S1 | 95% | 85% | 96% | 88% | 81% | 62% | 80% | 53% | 106% | 93%
11 | N#C/C(=C(\N)Sc1ccc(N)cc1)c1ccccc1C(F)(F)F | 93% | 83% | 88% | 96% | 95% | 75% | 93% | 89% | 107% | 94%
12 | Cc1ccc(S(=O)(=O)/C=C/C#N)cc1 | 124% | 94% | 93% | 77% | 95% | 85% | 97% | 97% | 86% | 95%
13 | c1ccc2c(-c3ccncc3)c[nH]c2c1 | 77% | 93% | 101% | 94% | 72% | 66% | 74% | 60% |  | 
14 | O=C1Nc2ccccc2/C1=C1/Nc2ccccc2/C1=N\OCCC(O)CO (stereo not given) | 51% | 7% | 54% | 5% | 26% | 20% | 2% | 2% | 111% | 107%
15 | O=c1cc(-c2cccc3c2Sc2ccccc2S3)oc(N2CCOCC2)c1 | 113% | 78% | 106% | 82% | 114% | 69% | 103% | 96% | 110% | 112%
16 | CO[C@H]1C[C@@H]2CC[C@@H](C)[C@@](O)(O2)C(=O)C(=O)N2CCCC[C@H]2C(=O)O[C@H]([C@H](C)C[C@@H]2CC[C@@H](O)[C@H](OC)C2)CC(=O)[C@H](C)/C=C(\C)[C@@H](O)[C@@H](OC)C(=O)[C@H](C)C[C@H](C)/C=C/C=C/C=C/1C | 93% | 82% | 102% | 102% | 75% | 101% | 91% | 106% | 118% | 146%
17 | Oc1ccc(-c2nc(-c3ccc(F)cc3)c(-c3ccncc3)[nH]2)cc1 | 12% | -1% | 80% | 57% | 111% | 80% | 54% | 12% | 116% | 103%
18 | CCC(=O)Nc1ccc2ncnc(Nc3cccc(Br)c3)c2c1 | 77% | 108% | 94% | 89% | 68% | 82% | 89% | 78% | 109% | 101%
19 | Nc1nc(Nc2ccc(S(N)(=O)=O)cc2)nn1C(=S)Nc1c(F)cccc1F | 26% | 20% | 65% | 16% | 79% | 29% | -1% | -1% | 28% | 24%
20 | Cc1nc(-c2ccccc2)c(-c2ccncc2)o1 | 99% | 37% | 100% | 103% | 106% | 88% | 106% | 102% | 114% | 129%
